Measurements published in PubChem BioAssay (NCATS).
Results filed as inconclusive are left out. Activity calls are given as the source filed them. The call rests on the fitted dose curve; in most records, active means well fitted curve in the direction sought with a large enough effect; inconclusive means small, poorly fitted or top-dose-only effect, or another doubt; inactive means no such curve, though single readings can be large; an effect the other way counts as inactive or inconclusive.

Assays:
[1] = NS1 protein of Zika virus - qHTS assay to identify small molecule inhibitors in human HEK 293 cells (AID 1347053); further: nearly all actives have a fitted effect of over 55% in size; further: potency means the concentration at half of the fitted maximal effect
Method in brief: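 Following 20 h seeding, HEK 293 cells took compound, then 1 h later ZIKV MR766 (MOI = 0.5). Incubation ran 24 h at 37 C before TR-FRET detection of NS1; a drop in signal indicates inhibition.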

[2] = qHTS of pediatric cancer cell lines to identify multiple opportunities for drug repurposing: Primary screen for TC32 cells (AID 1347089); further: nearly all actives have a fitted effect of over 60% in size
Method in brief: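 In the primary qHTS, MIPE compounds were tested at 11 concentrations (0.78 nM to 46 µM) and NPC compounds at 8 (0.59 nM to 46 µM) on TC32 cells for 48 h. CellTiter-Glo luminescence gave viability.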

[3] = qHTS of pediatric cancer cell lines to identify multiple opportunities for drug repurposing: Primary screen for SJ-GBM2 cells (AID 1347091); further: potency means the concentration at half of the fitted maximal effect
Method in brief: (§1)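 Cell viability, CellTiter-Glo luminescence; 500-1,000 cells/well, 8- or 11-point titration, 48 h compound exposure at 37 degrees C, 5% CO2. Controls: DMSO neutral, bortezomib 2.3 µM final as positive.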

[4] = qHTS of pediatric cancer cell lines to identify multiple opportunities for drug repurposing: Primary screen for SK-N-MC cells (AID 1347093); further: potency means the concentration at half of the fitted maximal effect
Method in brief: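 Metabolically active cells were quantified by ATP-dependent luminescence (CellTiter-Glo, 15 min at room temperature) following 48 h treatment. Cells had been plated at 500-1,000 per well and settled for 5 h beforehand.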

[5] = qHTS of pediatric cancer cell lines to identify multiple opportunities for drug repurposing: Primary screen for NB-EBc1 cells (AID 1347095); further: potency means the concentration at half of the fitted maximal effect
Method in brief: (§2)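 Plated cells (500-1,000 per well, growth media) were allowed to settle for 5 hours, treated with compound dilutions for 48 hours, then lysed with CellTiter-Glo for 15 min at room temperature before luminescence reading.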

[6] = qHTS of pediatric cancer cell lines to identify multiple opportunities for drug repurposing: Primary screen for U-2 OS cells (AID 1347096); further: nearly all actives have a fitted effect of over 50% in size; further: potency means the concentration at half of the fitted maximal effect
Method in brief: (§3)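 Cells (500-1,000/well) rested 5 h, then received compounds for 48 h; metabolically active cells were measured by CellTiter-Glo luminescence. Final concentrations spanned up to 46 µM (MIPE, 11-point) or 0.59 nM-46 µM (NPC, 8-point) in primary screens, 11-point in follow-ups.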

[7] = qHTS of pediatric cancer cell lines to identify multiple opportunities for drug repurposing: Primary screen for Saos-2 cells (AID 1347097); further: nearly all actives have a fitted effect of over 40% in size; further: potency means the concentration at half of the fitted maximal effect
Method in brief: as §2

[8] = qHTS of pediatric cancer cell lines to identify multiple opportunities for drug repurposing: Primary screen for SK-N-SH cells (AID 1347098); further: nearly all actives have a fitted effect of over 65% in size; further: potency means the concentration at half of the fitted maximal effect
Method in brief: as §3

[9] = qHTS of pediatric cancer cell lines to identify multiple opportunities for drug repurposing: Primary screen for NB1643 cells (AID 1347099); further: nearly all actives have a fitted effect of over 50% in size; further: potency means the concentration at half of the fitted maximal effect
Method in brief: as §2

[10] = qHTS of pediatric cancer cell lines to identify multiple opportunities for drug repurposing: Primary screen for OHS-50 cells (AID 1347103); further: nearly all actives have a fitted effect of over 40% in size; further: potency means the concentration at half of the fitted maximal effect
Method in brief: as §3

[11] = qHTS of pediatric cancer cell lines to identify multiple opportunities for drug repurposing: Primary screen for MG 63 (6-TG R) cells (AID 1347105); further: nearly all actives have a fitted effect of over 50% in size; further: potency means the concentration at half of the fitted maximal effect
Method in brief: as §2

[12] = qHTS of pediatric cancer cell lines to identify multiple opportunities for drug repurposing: Primary screen for LAN-5 cells (AID 1347100); further: potency means the concentration at half of the fitted maximal effect
Method in brief: as §3

[13] = qHTS of pediatric cancer cell lines to identify multiple opportunities for drug repurposing: Primary screen for BT-12 cells (AID 1347101); further: nearly all actives have a fitted effect of over 25% in size; further: potency means the concentration at half of the fitted maximal effect
Method in brief: as §3

[14] = qHTS of pediatric cancer cell lines to identify multiple opportunities for drug repurposing: Primary screen for Rh18 cells (AID 1347102); further: nearly all actives have a fitted effect of over 65% in size; further: potency means the concentration at half of the fitted maximal effect
Method in brief: as §3

[15] = qHTS of pediatric cancer cell lines to identify multiple opportunities for drug repurposing: Primary screen for BT-37 cells (AID 1347094); further: potency means the concentration at half of the fitted maximal effect
Method in brief: as §2

[16] = qHTS of pediatric cancer cell lines to identify multiple opportunities for drug repurposing: Primary screen for DAOY cells (AID 1347090); further: nearly all actives have a fitted effect of over 55% in size; further: potency means the concentration at half of the fitted maximal effect
Method in brief: as §1

[17] = qHTS of pediatric cancer cell lines to identify multiple opportunities for drug repurposing: Primary screen for A673 cells (AID 1347092); further: nearly all actives have a fitted effect of over 45% in size; further: potency means the concentration at half of the fitted maximal effect
Method in brief: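 48 h compound exposure, A673, 500-1,000 cells/well, 37 degrees C/5% CO2. MIPE: 11-point, 0.78 nM-46 µM; NPC: 8-point, 0.59 nM-46 µM (final). Readout CellTiter-Glo luminescence after 15 min RT.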

[18] = qHTS of pediatric cancer cell lines to identify multiple opportunities for drug repurposing: Primary screen for RD cells (AID 1347104); further: nearly all actives have a fitted effect of over 55% in size; further: potency means the concentration at half of the fitted maximal effect
Method in brief: as §2

Measured: Potency

O=C1NC(=O)C(=Cc2ccc3nccnc3c2)S1
active: [3] 8.12 µM | [4] 2.29 µM | [5] 4.57 µM | [7] 8.12 µM | [9] 7.24 µM | [10] 4.21 µM | [11] 5.12 µM
inactive: [1] | [2] | [6] | [8]

Oc1ccc(C2CCN(c3ccnc4ccccc34)CC2)cc1O
inactive: [1] | [2] | [7] | [14]
active: [5] 23.5 µM | [12] 18.7 µM | [13] 7.69 µM | [10] 17.2 µM

COc1ccc2c3c1OC1C[C@@H](O)C=C[C@@]31CCN(C)C2 (stereo not given in full)
inactive: [1] | [2] | [15] | [6] | [7] | [12] | [13] | [14] | [10] | [11]

NC(=O)[C@@H](CCC(F)(F)F)N(Cc1ccc(-c2ncon2)cc1F)S(=O)(=O)c1ccc(Cl)cc1
inactive: [1] | [2] | [5] | [6] | [8] | [12]
active: [4] 23.5 µM | [9] 23.5 µM

CC1(C)S[C@H]2[C@H](NC(=O)[C@@H](N)c3ccc(O)cc3)C(=O)N2[C@@H]1C(=O)O
active: [16] 9.35 µM | [3] 16.6 µM | [17] 0.935 µM | [4] 0.743 µM | [15] 6.85 µM | [5] 16.6 µM | [8] 24.1 µM | [9] 1.18 µM | [12] 3.72 µM | [14] 2.96 µM | [18] 2.96 µM
inactive: [1]

CNC1CCC(N(Cc2cccc(-c3ccncc3)c2)C(=O)c2sc3c(F)ccc(F)c3c2Cl)CC1 (stereo not given)
active: [1] 10.5 µM | [17] 23.5 µM | [4] 1.18 µM | [7] 18.7 µM | [8] 19.2 µM | [9] 18.7 µM | [10] 24.3 µM | [18] 10.5 µM
inactive: [2]

COc1ccc(C2Sc3ccccc3N(CCN(C)C)C(=O)C2OC(C)=O)cc1 (stereo not given)
not listed: [4] | [7] | [8] | [9] | [12] | [16] | [17]
inactive: all other assays above

O=c1c(-c2ccc(O)cc2)coc2cc(OC3O[C@H](CO)[C@H](O)[C@H](O)[C@H]3O)cc(O)c12 (stereo not given in full)
active: [16] 3.72 µM | [17] 2.96 µM | [4] 2.96 µM | [15] 21.7 µM | [5] 18.7 µM | [8] 9.61 µM | [18] 6.62 µM
inactive: [1] | [3] | [6] | [7] | [10]

CC1(C)Cc2c(sc(NC(=S)NC(=O)c3ccccc3)c2C(=O)O)CO1
active: [4] 1.66 µM | [9] 5.26 µM | [18] 33.2 µM
not listed: [8] | [16] | [17]
inactive: all other assays above

O=C(CCc1ccc(O)cc1)c1c(O)cc(O)cc1O[C@@H]1O[C@H](CO)[C@H](O)[C@H](O)[C@H]1O
active: [9] 26.4 µM
not listed: [4] | [16] | [17]
inactive: all other assays above

O=C1C(Cl)=C(NCCN2CCOCC2)C(=O)c2ncccc21
active: [1] 9.35 µM | [16] 11.8 µM | [17] 1.87 µM | [4] 7.43 µM | [15] 3.43 µM | [5] 4.69 µM | [6] 5.9 µM | [7] 2.35 µM | [8] 7.64 µM | [9] 9.35 µM | [12] 8.33 µM | [13] 3.43 µM | [14] 2.35 µM | [10] 9.68 µM | [18] 5.9 µM | [11] 18.7 µM

COCCOC(=O)C1=C(C)NC2=C(C(=O)CC(c3ccccc3OC)C2)C1c1cccc(O)c1 (stereo not given)
inactive: [1] | [6] | [13]
active: [17] 23.5 µM | [4] 18.7 µM | [5] 18.7 µM | [8] 13.6 µM | [12] 13.2 µM | [10] 19.3 µM | [18] 18.7 µM | [11] 14.8 µM

Cc1cnc(C(=O)O)c[n+]1[O-]
not listed: [1] | [8] | [13]
inactive: all other assays above

Cc1ccn(-c2ccc(-c3ncco3)cc2)c(=O)c1-c1ccc2nc(N)ncc2c1
inactive: [1] | [5] | [6] | [9] | [12]
active: [4] 3.32 µM | [10] 2.73 µM

C[N+](C)(C)CC(=O)O
active: [4] 16.6 µM
not listed: [1] | [12] | [13]
inactive: all other assays above
